# Results from the supplement of paper PMC9262897, “Low-cost anti-mycobacterial drug discovery using engineered E. coli” (Nature Communications, 2022).
# Counter-ions that a name gives are not always drawn. ± gives the standard deviation of the averaged measurements.
# Test system: E. coli TESEC Mtb DapB
# Test: growth (OD600 after 10 h); higher = more growth (less inhibition)
# Conditions: arabinose induction (level): High; compound 0.1 mM; raw OD600 reference: median of DMSO wells […], cell-free background 0.041
# Protocol: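 TESEC E. coli strains in which the native enzyme is deleted and replaced by arabinose-inducible Mtb Asd, DapB, CysH or TrpD, each grown in its selective medium. Strains were screened against the Prestwick library at 0.1 mM and 1% DMSO in 384-well format at low and high arabinose induction. Growth is read as OD600 after 10 h in triplicate.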
row,SMILES,growth
1,O=C1CC[C@@H](C(=O)N2CSC[C@H]2C(=O)O)N1 [Pidotimod],0.191 ± 0.013
2,OCCOCCN1CCN(C(c2ccccc2)c2ccc(Cl)cc2)CC1 (stereo not given) [Hydroxyzine dihydrochloride],0.182 ± 0.011
3,O=C(Oc1cccc2cccnc12)c1ccccc1 [Benzoxiquine],0.182 ± 0.018
4,CCCN[C@H]1CCc2nc(N)sc2C1 [Pramipexole dihydrochloride],0.174 ± 0.013
5,NS(=O)(=O)c1cc2c(cc1Cl)N=C(CSCc1ccccc1)NS2(=O)=O [Benzthiazide],0.194 ± 0.016
6,CC(C(O)c1ccc(O)cc1)N1CCC(Cc2ccccc2)CC1 (stereo not given) [Ifenprodil tartrate],0.1878 ± 0.00062
7,O=C(O[C@@H]1C[C@@H]2C[C@H]3C[C@H](C1)N2CC3=O)c1c[nH]c2ccccc12 [Dolasetron mesilate],0.192 ± 0.019
8,Cc1ccc(/C(=C\CN2CCCC2)c2ccccn2)cc1 [Triprolidine hydrochloride],0.165 ± 0.0066
9,C[C@H]1O[C@@H](O[C@H]2[C@@H](O)C[C@H](O[C@H]3[C@@H](O)C[C@H](O[C@H]4CC[C@@]5(C)[C@H](CC[C@@H]6[C@@H]5C[C@@H](O)[C@]5(C)[C@@H](C7=CC(=O)OC7)CC[C@]65O)C4)O[C@@H]3C)O[C@@H]2C)C[C@H](O)[C@@H]1O [Digoxin],0.196 ± 0.016
10,COc1cc2nc(N(C)CCCNC(=O)C3CCCO3)nc(N)c2cc1OC (stereo not given) [Alfuzosin hydrochloride],0.217 ± 0.007
11,CO[C@H]1/C=C/O[C@@]2(C)Oc3c(C)c(O)c4c(O)c(c(/C=N/N5CCN(C6CCCC6)CC5)c(O)c4c3C2=O)NC(=O)/C(C)=C\C=C\[C@H](C)[C@H](O)[C@@H](C)[C@@H](O)[C@@H](C)[C@H](OC(C)=O)[C@@H]1C [Rifapentine],0.102 ± 0.087
12,CNC(=C[N+](=O)[O-])NCCSCc1csc(CN(C)C)n1 [Nizatidine],0.205 ± 0.019
13,CC(C)CC(=O)N[C@H](C(=O)N[C@H](C(=O)N[C@@H](CC(C)C)[C@@H](O)CC(=O)N[C@@H](C)C(=O)N[C@@H](CC(C)C)[C@@H](O)CC(=O)O)C(C)C)C(C)C [Pepstatin A],0.172 ± 0.0073
14,O=C(O)Cc1ccc(-c2ccccc2)cc1 [Felbinac],0.194 ± 0.014
15,Cc1cnc(NC(=O)C2=C(O)c3ccccc3S(=O)(=O)N2C)s1 [Meloxicam],0.201 ± 0.021
16,O=c1[nH]c(=O)n([C@H]2C[C@H](O)[C@@H](CO)O2)cc1I [Idoxuridine],0.185 ± 0.0093
17,C[C@H](CCC(=O)O)[C@H]1CC[C@H]2[C@@H]3C(=O)C[C@@H]4CC(=O)CC[C@]4(C)[C@H]3CC(=O)[C@]12C [Dehydrocholic acid],0.196 ± 0.0059
18,CCC[C@@H]1C[C@@H](C(=O)N[C@@H]([C@H]2O[C@H](SC)[C@H](O)[C@@H](O)[C@H]2O)[C@@H](C)O)N(C)C1 [Lincomycin hydrochloride],0.172 ± 0.03
19,C[N+]1(CCCCC[N+]2(C)CCCC2)CCCC1 [Pentolinium bitartrate],0.1752 ± 0.00061
20,CCC(C)(CN(C)C)OC(=O)c1ccccc1 (stereo not given) [Amyleine hydrochloride],0.195 ± 0.027

# Same assay, conditions: arabinose induction (level): Low; compound 0.1 mM; raw OD600 reference: median of DMSO wells 0.227, cell-free background 0.041
row,SMILES,growth
1,O=C1CC[C@@H](C(=O)N2CSC[C@H]2C(=O)O)N1 [Pidotimod],0.235 ± 0.037
2,OCCOCCN1CCN(C(c2ccccc2)c2ccc(Cl)cc2)CC1 (stereo not given) [Hydroxyzine dihydrochloride],0.239 ± 0.048
3,O=C(Oc1cccc2cccnc12)c1ccccc1 [Benzoxiquine],0.201 ± 0.015
4,CCCN[C@H]1CCc2nc(N)sc2C1 [Pramipexole dihydrochloride],0.209 ± 0.013
5,NS(=O)(=O)c1cc2c(cc1Cl)N=C(CSCc1ccccc1)NS2(=O)=O [Benzthiazide],0.21 ± 0.012
6,CC(C(O)c1ccc(O)cc1)N1CCC(Cc2ccccc2)CC1 (stereo not given) [Ifenprodil tartrate],0.227 ± 0.036
7,O=C(O[C@@H]1C[C@@H]2C[C@H]3C[C@H](C1)N2CC3=O)c1c[nH]c2ccccc12 [Dolasetron mesilate],0.217 ± 0.016
8,Cc1ccc(/C(=C\CN2CCCC2)c2ccccn2)cc1 [Triprolidine hydrochloride],0.214 ± 0.055
9,C[C@H]1O[C@@H](O[C@H]2[C@@H](O)C[C@H](O[C@H]3[C@@H](O)C[C@H](O[C@H]4CC[C@@]5(C)[C@H](CC[C@@H]6[C@@H]5C[C@@H](O)[C@]5(C)[C@@H](C7=CC(=O)OC7)CC[C@]65O)C4)O[C@@H]3C)O[C@@H]2C)C[C@H](O)[C@@H]1O [Digoxin],0.236 ± 0.045
10,COc1cc2nc(N(C)CCCNC(=O)C3CCCO3)nc(N)c2cc1OC (stereo not given) [Alfuzosin hydrochloride],0.229 ± 0.006
11,CO[C@H]1/C=C/O[C@@]2(C)Oc3c(C)c(O)c4c(O)c(c(/C=N/N5CCN(C6CCCC6)CC5)c(O)c4c3C2=O)NC(=O)/C(C)=C\C=C\[C@H](C)[C@H](O)[C@@H](C)[C@@H](O)[C@@H](C)[C@H](OC(C)=O)[C@@H]1C [Rifapentine],0.0512 ± 0.00082
12,CNC(=C[N+](=O)[O-])NCCSCc1csc(CN(C)C)n1 [Nizatidine],0.228 ± 0.025
13,CC(C)CC(=O)N[C@H](C(=O)N[C@H](C(=O)N[C@@H](CC(C)C)[C@@H](O)CC(=O)N[C@@H](C)C(=O)N[C@@H](CC(C)C)[C@@H](O)CC(=O)O)C(C)C)C(C)C [Pepstatin A],0.246 ± 0.046
14,O=C(O)Cc1ccc(-c2ccccc2)cc1 [Felbinac],0.206 ± 0.022
15,Cc1cnc(NC(=O)C2=C(O)c3ccccc3S(=O)(=O)N2C)s1 [Meloxicam],0.195 ± 0.0074
16,O=c1[nH]c(=O)n([C@H]2C[C@H](O)[C@@H](CO)O2)cc1I [Idoxuridine],0.202 ± 0.03
17,C[C@H](CCC(=O)O)[C@H]1CC[C@H]2[C@@H]3C(=O)C[C@@H]4CC(=O)CC[C@]4(C)[C@H]3CC(=O)[C@]12C [Dehydrocholic acid],0.236 ± 0.04
18,CCC[C@@H]1C[C@@H](C(=O)N[C@@H]([C@H]2O[C@H](SC)[C@H](O)[C@@H](O)[C@H]2O)[C@@H](C)O)N(C)C1 [Lincomycin hydrochloride],0.179 ± 0.043
19,C[N+]1(CCCCC[N+]2(C)CCCC2)CCCC1 [Pentolinium bitartrate],0.185 ± 0.0091
20,CCC(C)(CN(C)C)OC(=O)c1ccccc1 (stereo not given) [Amyleine hydrochloride],0.209 ± 0.0057
